The source of these data is ChEMBL document CHEMBL3433997, “St. Jude Leishmania screening dataset” (2016).

The experiment concerns the target Glucose transporter (Leishmania mexicana) (UniProt O61059). As to the kind of experiment: ST_JUDE_LEISH: Cytotoxicity at 2uM final concentration against transgenic Leishmania Mexicana promastigotes LmGT2 that are glucose transport deficient and complemented with the L. Mexicana glucose transporter 2. Activity is measured by DNA content using SYBR green in vitro. In kind it is functional.
The term inhibition denotes the change of the read-out against control, counted positive when it falls. Turning to `CC(=O)Nc1ncc(C(=O)Nc2cccc(-c3ccc(-c4nc5cc(F)ccc5[nH]4)cc3)c2)s1`, the inhibition amounted to 2.62%. For `CN(C)CCOc1cc(NC(=O)Nc2ccc(Cl)cc2C(F)(F)F)ccc1I`, the inhibition was -3.2%. `CCc1ccccc1N=C1c2c(cccc2[N+](=O)[O-])C(=O)C1C(C)=O` (stereo unspecified): the inhibition was -2.14%. `O=C(O)C[C@H](NC(=O)[C@@H]1CCCN1C(=O)c1cccc(-c2ccc(Cl)c(Cl)c2)c1)C(=O)O`: the inhibition was 1.61%.

For the compound `O=C(/C=C/c1ccc(Cl)c(Cl)c1)NCCCCCN1CCCN(C(=O)Nc2cccc(F)c2)CC1`, the inhibition was determined as 3.86%. Regarding `Clc1cccc(C=NNc2nc(=Nc3ccccc3)[nH]c(=Nc3ccccc3)[nH]2)c1`, the inhibition amounted to 3.05%. The same measure for `O=C(/C=N/O)Nc1ccccc1[N+](=O)[O-]`: 0.39%; for `CCNc1cc(C)nc(Nc2ccc(NC(=O)c3ccco3)cc2)n1`: -0.01%. The figure for `Cc1ccccc1CN1CCCN(Cc2ccc(C(=O)Nc3ccc(C(C)(C)C)cc3)cc2)CC1` is 3.55%; for `O=S(=O)(Nc1ccc2nccc(N3CCNCC3)c2c1)c1ccc2oc3ccccc3c2c1` it is 5.02%; for `CC(C)(CNCc1ccc(Cl)c(Cl)c1)c1nc(-c2ccc(Cl)c(O)c2)c(-c2ccncc2)[nH]1` it is 4.37%. Turning to `CCOCCCn1c(=N)c(C(=O)NCc2ccc(F)cc2)cc2c(=O)n3cccc(C)c3nc21`, the inhibition is -1.34%.

With `Clc1ccc(Nc2nc3ccc(Cl)cc3nc2Nc2ccc(Cl)cc2)cc1`, the inhibition was 7.3%. For the compound `Cc1nc(-c2cccc(C(=O)NC3CCC(CCN4CCc5ccc(-c6cccnc6)cc5CC4)CC3)c2)no1` (stereo unspecified), the inhibition amounted to 4.24%. The same measure for `FC(F)(F)c1ccc2[nH]c(-c3cccc(-c4ccc(CNCCc5ccncc5)cc4)c3)nc2c1`: -0.21%; for `COc1cc(F)c2ncc(C#N)c(CCN3CCC(NCc4ccc5c(c4)OCCO5)CC3)c2c1`: 93.9%. The figure for `CCN1CCN(CCCNc2c3ccc(Cl)cc3nc3ccc(O)cc23)CC1` is 0.06%; for `Cc1ccccc1CN1CCCN(Cc2ccc(C(=O)Nc3ccc(Cl)cc3)cc2)CC1` it is 6.4%; for `O=C(/C=C/c1ccc(Cl)c(Cl)c1)N1CCC(CNCc2cccc3cc[nH]c23)CC1` it is 1.48%. As to `O=C(Nc1cccnc1)c1cn(-c2ccccc2)nc1-c1cccs1`, the inhibition was -1.31%. The same measure for `CN1CCCC(CN2CCN(Cc3ccc(-c4ccc(-c5nc6cc(F)ccc6[nH]5)cc4)cc3)CC2)C1` (stereo unspecified): 2.38%; for `O=C(NCCCN1CCN(c2cccc(Cl)c2)CC1)c1ccc(-c2nc3cc(Cl)c(Cl)cc3[nH]2)c(F)c1`: 1.68%; for `Cc1ccc2nc(N/C(N)=N/C(=O)NC3CCCCC3)nc(C)c2c1`: 2.16%. The figure for `O=C(Nc1ccc2c(c1)OCO2)c1cc(-c2cccnc2)nc2ccc(Cl)cc12` is -0.92%; for `COc1cc(CNc2ncc(-c3ccsc3)c(-c3nccs3)n2)cc(OC)c1` it is -0.78%; for `CCOC(=O)c1[nH]c2ccc(F)cc2c1NC(=O)CN1CCN(c2cccc(C(F)(F)F)c2)CC1` it is -2.97%.
